Assay outcomes deposited in PubChem by Broad Institute.
Tg IFNy HTS: T. gondii growth inhibition with IFN-gamma, primary screen, cell-based. hit rate 3.8% among 69,000. AID 1259416, 2018. activity change, negative = inhibition, % (test concentration not listed). Toxoplasma gondii growth in IFN-gamma-treated host cells; active compounds read low; in the data active = activity change below about -70%, passing the limit was not always enough;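 also: host cells are HeLa cells infected with Toxoplasma gondii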
Active calls of the source: *; i = inactive; ! = not confirmed by another sample. Shown is part of a subset that was picked to be rich in hits.

SMILES | Tg IFNy HTS
O=S(=O)(NCCC1=CCCCC1)c1ccc(Cl)s1 | -3
Cc1cc(-n2cnnc2C2CCOCC2)n(C)n1 | -8
Cc1cc(C)n(-c2ncc(C#N)c(N)n2)n1 | 22
O=C(Cn1c(SCC(=O)N2CCc3ccccc3C2)nc2ccccc21)NC1CCCC1 | 3
Cc1ccc(S(=O)(=O)N2CCC3(CC2)Nc2cc(F)ccc2-n2cccc23)cc1 | 31
Cc1nc2ccccc2c(=O)n1CC(=O)Nc1ccc(N2CCCC2)c2nonc12 | 0
CC(C)(C)n1nc(-c2ccc(Cl)cc2)c2c(N)ncnc21 | -90*
COc1ccc(C(=O)N2CCC3(CC2)Nc2ccc(C)c(C)c2-n2cccc23)cc1 | 33
CC(=O)N[C@@H](CSC/C=C(\C)CC/C=C(\C)CCC=C(C)C)C(=O)O | -22
Cc1ccc(CNC(=O)c2ccc(-c3nc(CN4CCN(c5ccccc5)CC4)c(C)o3)cc2)cc1 | -25
Cc1ccc(Nc2nc(C(=O)NCc3cccnc3)nc3ccccc23)cc1 | -82*
O/N=C/c1ccc(-c2ccc(O)c(F)c2)c(Cl)c1O | -87*
c1csc(-c2nnc(Cc3ccncc3)c3ccccc23)c1 | -91*
CCn1c(SCC(=O)N2CCCC2)nnc1-c1ccncc1 | 3
O=C(C1CCC1)N1CCc2c([nH]c3ccccc23)C1c1ccc(Cl)cc1 (configuration not stated) | -40
Nc1nnc(-c2cccc(Cl)c2Cl)c(N)n1 | 2
Cc1ccc2c(c1)cc(S(=O)(=O)c1ccccc1)c(=O)n2CC(=O)NC1CCCC1 | -20
CC(C)COCC(CN(Cc1ccccc1)c1ccccc1)N1CCCC1 (configuration not stated) | -76*!
O=c1oc(-c2ccccc2)nc2c1C1(CCCC1)Cc1ccccc1-2 | -50
CN1c2ccc(Br)cc2[C@H]2[C@H](CCN2C(=O)c2ccc(F)cc2)[C@H]1CO | 10
CCn1ccnc1CN1CCCC(c2cncc(-c3cccc(Cl)c3)n2)C1 (configuration not stated) | -110*
CCc1c(-c2nc(CCN(C)C(=O)c3cccn3C)no2)[nH]c2ccc(C)cc12 | -91*
NC(=O)C1(N2CCCCC2)CCN(c2ccc(NC(=O)c3ccc(Cl)cc3)cc2C(=O)O)CC1 | 2
COc1ccccc1/C=C/CN1CCN(C)C(C(=O)O)C1 (configuration not stated) | 5
Cc1cccc(S(=O)(=O)N2CC[C@@H]3[C@@H](CO)Nc4ccc(-c5ccccc5F)cc4[C@@H]32)c1 | -48
SMILES | Tg IFNy HTS
O=C(NCc1ccccc1)c1c(O)c2cccnc2[nH]c1=O | 8
COC(=O)c1c(C)nc2n(Cc3ccccc3)c3ccccc3n12 | -84*
COCC1(C(=O)N2CCc3c(nc(-c4ccccc4)[nH]c3=O)C2)CCC1 | -36
O=C(NCCc1csc(-c2cccc(F)c2)n1)c1cccc(F)c1 | -59
CCCc1cn(CC2CCN(C(=O)c3cnn(CCC)c3C)CC2)nn1 | 12
Cc1ccc(-c2nc(Cn3nnc(C(=O)NCc4ccccc4)c3C)c(C)o2)cc1 | -34
COc1cc(-c2nc(Nc3nc(C)cc(C)n3)n[nH]2)cc(OC)c1OC | -15
Cc1ncc(CN2CCSCC2)c(CO)c1O | -76*
COc1cccc(-c2nc3c(s2)CN(S(=O)(=O)c2ccc(F)c(Cl)c2)CC3)c1 | -37
COc1ccc2[nH]cc(CCNc3ccc(S(=O)(=O)c4ccccc4)nn3)c2c1 | 14
c1ccc(OCCSC2=NCCN2)cc1 | 6
Cc1cc(N2CCC3(CCCO3)CC2)c2ccccc2n1 | -13
COc1cc2c(Oc3ccc(NC(=O)C4(C(=O)Nc5ccc(F)cc5)CC4)cc3F)ccnc2cc1OCCCN1CCOCC1 | -68
CN1C(=O)c2cc(NC(=O)NCc3ccccc3)ccc2OC[C@H]2O[C@H](CC(=O)NCC3CCCCC3)CC[C@@H]21 | -20
O=C(NCCc1csc(-c2ccccc2)n1)[C@H]1CSCN1C(=O)CCc1ccccc1 | -1
O=C1CC(c2ccc(O)cc2)Oc2cc(O)cc(O)c21 (configuration not stated) | 67
O=C(NC1CCCC1)N[C@@H]1C=C[C@H](CC(=O)N2CCOCC2)O[C@H]1CO | -27
CN1C(=O)c2cc(NC(=O)Cc3cccs3)ccc2OC[C@@H]2O[C@H](CC(=O)NCC3CCCCC3)CC[C@H]21 | -11
CCCn1cnnc1CNC(=O)c1noc2c1CCCC2 | -9
CCOC(=O)C1CCCN(C(=O)c2nc(-c3ccc(Cl)cc3)n3c2CCCCC3)C1 (configuration not stated) | 99
CCn1c(=O)c(-c2nc(-c3ccccc3Cl)no2)c(O)c2ccc(F)cc21 | 49
CC1(C)CC(=O)c2cnc3nc(N)nn3c2C1 | -12
COC(=O)c1cccc(C2CC(=O)Nc3cc(O)c(C)cc32)n1 (configuration not stated) | -81*
N#Cc1c(-c2cccs2)cc2c(c1N)c(=O)oc1ccccc12 | 54
O=C(Cn1cnnn1)N1C2CCC1CC(c1ccc(F)cc1)C2 (configuration not stated) | -18
SMILES | Tg IFNy HTS
N#Cc1ccc(-c2ccc([C@@H]3[C@@H]4CN(Cc5cocn5)C[C@H]3N4)cc2)cc1 | -46
C(=C\c1csc(CN2CCNCC2)c1)/c1ccccc1 | 3
CC1CCN(c2ncnc3c2cnn3CC(=O)NCCCc2ccccc2)CC1 | 110
COc1cccc(CC(=O)N2CCc3nc(-c4ccc(F)cc4)nc(C)c3CC2)c1 | -6
CC(Cn1cnc2c3cc(F)ccc3n(CC(=O)NC3CCCC3)c2c1=O)c1ccccc1 (configuration not stated) | -102*
CCN1CCC2(CN(C(=O)N(C)C)CC23CCN(Cc2cnn(C)c2)CC3)C1=O (configuration not stated) | -1
Cc1ccc(-c2cc(O)c3c(c2)CN(C(=O)c2cccc(F)c2)CCO3)s1 | -70*
C#C[C@]1(OC(C)=O)CC[C@H]2[C@@H]3CCC4=C[C@@H](OC(C)=O)CC[C@@H]4[C@H]3CC[C@@]21C | -34
Cc1ccc(NC(=O)CN2CCC3(CC2)N=C(c2ccc(C(C)(C)C)cc2)C(=O)N3)cc1C | -76*
COCCN1C(=O)CCc2cc(NS(=O)(=O)c3cccc(OC)c3)ccc21 | 1
COc1ccc(-c2n[nH]c(CC(C)C)n2)c(OC)c1OC | 1
CCOc1ccccc1C(=O)N1CCC2(CC1)Nc1ccccc1-n1cccc12 | 40
CCOC(=O)c1c(C)[nH]c(C(=O)N2CCNC(CC)C2)c1C (configuration not stated) | 3
Cc1cc2oc(=O)cc(C)c2cc1NC(=O)COCC(F)(F)C(F)F | 4
COc1ccc(CN2CCC3(CC(C(=O)NCC(C)C)=NO3)C2)cc1 (configuration not stated) | 4
O=C(CN1C(=O)CCc2cc(S(=O)(=O)N3CCCCC3)ccc21)Nc1cccc(Cl)c1 | -88*
COCCC(=O)c1cc(-c2cnc(-c3cccnc3)nc2)cn1C | -39
CN(C)C(=O)[C@@H]1C[C@@H]2OCC[C@@H]2N(Cc2ccoc2)C1 | 486
Cc1noc(C)c1NC(=O)N(C)C[C@H]1Oc2cc(C#CCN(C)C)ccc2S(=O)(=O)N([C@H](C)CO)C[C@@H]1C | 50
